M18AAP inhibitor: PfM18AAP enzyme inhibition | recombinant PfM18AAP, H-Glu-NHMec fluorogenic cleavage | inhibition, % at 7.35 µM | hit rate 1.2% among 290,000 | AID 1822;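 active = inhibition above the campaign mean inhibition over all tested compounds plus 3 SD, cut at about 28% in these data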;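 note: 0% = plate median of test compound wells and 100% = 2 mM ZnCl2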
Rce1 inh: yeast Ras-converting enzyme inhibition; Q03530; yeast membranes, quenched prenylated peptide cleavage fluorescence; calls only; hit rate 0.27% among 290,000; AID 2563;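 active = fall in fluorescence gain of 50% or more versus controls, with final raw signal at or below 3038400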;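 note: plate controls were neutral control wells for no effect and wells lacking membranes for full effect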
Target sequence (Q03530 whole entry, looked up): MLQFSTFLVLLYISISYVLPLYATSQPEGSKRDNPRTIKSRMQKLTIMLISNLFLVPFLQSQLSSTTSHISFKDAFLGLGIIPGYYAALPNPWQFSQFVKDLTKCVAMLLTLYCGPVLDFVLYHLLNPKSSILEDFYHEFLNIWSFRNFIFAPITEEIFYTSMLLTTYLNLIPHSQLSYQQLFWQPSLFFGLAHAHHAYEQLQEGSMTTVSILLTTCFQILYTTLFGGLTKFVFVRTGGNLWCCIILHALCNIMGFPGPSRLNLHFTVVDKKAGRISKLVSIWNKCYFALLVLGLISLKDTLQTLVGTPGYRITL
NPR2 activator: GC-B (human) receptor activation. HEK293-GC-B cells, CNP EC30, cGMP TR-FRET; 0% at EC30 CNP, 100% saturating CNP. activation, % at 10 µM. hit rate 0.11% among 370,000. P20594;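 active = activation at 10 µM reaching about 35% in either raw or pattern-adjusted values, limit read from the data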
PLCg1 inh: blocks human PLC-gamma1 enzyme activity; purified PLC-gamma1, fluorogenic substrate, fluorescence; inhibition, % at 12.2 µM; hit rate 0.84% among 370,000; AID 720700
PLC-beta3 inh: inhibitors of human phospholipase C beta3. Q01970. Purified PLC-beta3, fluorogenic substrate, fluorescence. inhibition, % at 12.2 µM. hit rate 0.18% among 370,000; in the data active = inhibition above about 11%;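 note: 0% = median of compound wells on plate and 100% = full blocker control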
NPR1 activator: GC-A (human) enzyme activation | hit rate 0.14% among 370,000 | AID 1671463 | P16066 | HEK293 GC-A cells, cGMP TR-FRET, EC30 ANP; 0% at EC30 ANP, 100% saturating ANP | activation, % at 10 µM; in the data active = activation above about 40%
PLCgamma1 ctr: counter-screen for PLC-beta3 inhibitors: inhibitors of human PLC-gamma1; shares compounds with PLCg1 inh; purified PLC-gamma1, fluorogenic substrate, fluorescence; inhibition, % at 12.3 µM; hit rate 3.1% among 3,300; AID 743258
PLCb3 confirm: human PLC-beta3 inhibition, confirmation. AID 743261. hit rate 1% among 3,300. shares compounds with PLCg1 inh. inhibition, % at 12.3 µM. purified PLC-beta3, fluorogenic substrate fluorescence; in the data active = inhibition above about 11%
* hit, by the source's call; i = inactive; x = not tested or not shown. The list is not random: actives were taken first. Their share in the collection is about 2.2%. Cut-off read from the data, not from the text of the source, unless noted: active = inhibition above about 9.5%; inactive = the rest.

SMILES | M18AAP inhibitor | Rce1 inh | NPR2 activator | PLCg1 inh | PLC-beta3 inh | NPR1 activator | PLCgamma1 ctr | PLCb3 confirm
CCOc1ccc(S(=O)(=O)N2CCC(C(=O)N3CCCC3)CC2)cc1C | 3 | i | 5 | 11* | 3 | 5 | 3 | 2
CCOc1ccc(/C=C/c2c([N+](=O)[O-])c(=O)n(C)c(=O)n2C)cc1 | 11 | i | -3 | 11* | 4 | -3 | 2 | 2
Cc1ccc2nc(-c3ccccc3O)c(Nc3ccc4c(c3)OCCO4)n2c1 | -1 | i | 16 | -329 | -383 | 21 | x | x
CCc1ccc(Nc2nnc(SC(C)C(=O)NC3CC3)s2)cc1 (stereo not drawn) | x | x | -5 | 1 | 4 | 5 | x | x
Cc1[nH]n(-c2ccccc2)c(=O)c1C(c1cccc([N+](=O)[O-])c1O)c1c(C)[nH]n(-c2ccccc2)c1=O | 10 | i | 2 | 31* | 14* | 4 | 4 | 4
CCOC(=O)NC(Nc1nnc(SCC)s1)(C(F)(F)F)C(F)(F)F | -2 | i | 2 | 11* | 6 | 0 | -7 | -5
O=C1[C@H](Cc2ccccc2)NCCCC[C@@H](c2ccc(Cl)cc2)N1Cc1ccccc1 | x | x | -25 | 16* | 1 | -13 | 1 | 2
COC(=O)C1CN(Cc2ccc(OC)cc2)CCS(=O)(=O)N1Cc1ccccc1 (stereo not drawn) | x | x | -5 | 0 | 0 | -5 | x | x
COc1ccc(OC)c(C2C(C#N)=C(N)Oc3cc(N)ccc32)c1 (stereo not drawn) | 8 | i | -1 | -39 | -56 | 5 | x | x
O=C(CSc1nc2ccccc2[nH]1)NCCc1ccc(Cl)cc1 | -5 | i | -3 | 11* | 6 | -4 | -1 | 2
Cc1cccc(-c2cccc3c4c([nH]c23)[C@@H]2C[C@H](N(C)C(=O)c3ccccc3C)[C@H]([C@H](C)O)CN2CC4)c1 | x | x | -6 | -131 | -160 | -2 | x | x
CCOC(=O)[C@@]12CN(C(=O)OC(C)(C)C)CC=C1N(Cc1ccc(OC)cc1)C(=O)[C@H]2CC(=O)NCC1CCCCC1 | x | x | 6 | 1 | 1 | -4 | x | x
O=c1oc2ccccc2c(O)c1C=NCc1ccccn1 | 8 | x | 1 | 12* | 9 | -5 | 1 | 1
CCC(NC(=O)c1cccc2c1C(=O)N(Cc1cccnc1)C2)c1ccccc1 (stereo not drawn) | x | x | 11 | 2 | 4 | 5 | x | x
CCOC(=O)c1ccc(N/C(=N\S(=O)(=O)c2ccccc2C)c2ccccc2)cc1 | 1 | i | 4 | 10* | 2 | -3 | -2 | -4
CCCCCCSc1cc(-c2nc3ccc(C)cn3c2NCc2ccccc2)ccc1OC | x | i | 1 | i | i | 6 | x | x
COC(=O)[C@H](CC(C)C)N(Cc1cn(Cc2ccccc2)nn1)S(=O)(=O)c1ccc(F)cc1Br | x | x | -2 | 1 | 5 | 0 | x | x
COc1ccc(CNCCC(c2ccccc2)c2ccc(OC(C)C)cc2)cc1OC (stereo not drawn) | 2 | i | -11 | 11* | 7 | -26 | 1 | 4
CCN1CCN(CC(=O)NC2CCCC2)C(=O)C1=O | -2 | i | 0 | 13* | 7 | 2 | -4 | -4
CC(=O)Nc1cccc(NC(C)=O)n1 | 0 | i | 0 | 1 | -2 | 0 | x | x
CC(C)c1ccc(NC(=O)Cc2ccc(NC3=NC4CS(=O)(=O)CC4S3)cc2)cc1 (stereo not drawn) | -7 | i | -5 | 11* | 4 | -2 | -4 | -3
CCOC(=O)[C@]12CCCCC/C=C\1N(CCc1ccc(Cl)cc1)C(=O)[C@H]2CC(=O)NCc1ccccc1 | x | x | -6 | 8 | 2 | -5 | x | x
O=C(NC1CCCCCCC1)c1ccc2c(c1)OCO2 | 2 | i | -3 | 4 | 5 | -1 | x | x
Cc1ccc(/C=N/Nc2ccc(Cl)nn2)cc1 | -2 | i | 2 | 2 | -10 | 0 | x | x
O=C(Nc1ccc(N2CCCCC2)cc1)c1ccccc1 | 5 | i | 0 | 0 | 2 | 4 | x | x
SMILES | M18AAP inhibitor | Rce1 inh | NPR2 activator | PLCg1 inh | PLC-beta3 inh | NPR1 activator | PLCgamma1 ctr | PLCb3 confirm
C[C@H]1CCC(=O)N([C@H](COc2ccccc2)Cc2ccccc2)CC1 | 4 | i | -11 | 11* | 2 | -4 | -9 | -3
CC(C)Nc1nc(NC(C)C)nc(N(C)n2cnnc2)n1 | 14 | i | -1 | 9.9* | 5 | 4 | -4 | -3
Cc1c(Cl)ccc2sc(NC(=O)CN3C(=O)c4ccccc4C3=O)nc12 | -7 | i | -4 | 3 | -1 | 11 | x | x
COc1ccc2c(c1)C[C@@H]1CC(C)(C)CN1S2(=O)=O | x | x | -2 | 1 | 0 | 1 | x | x
COC(=O)N[C@H](C(=O)N[C@@H](Cc1ccccc1)[C@@H](O)CN(Cc1ccc(-c2ccccn2)cc1)NC(=O)[C@@H](NC(=O)OC)C(C)(C)C)C(C)(C)C | x | x | -5 | 15* | 11* | 3 | -6 | -5
CSc1nc(C)c(Cc2ccccc2)c(=O)[nH]1 | 0 | i | 1 | 11* | 0 | 4 | -11 | -3
CCNc1nc(NCC)nc(N/N=C/c2ccc(OC)cc2)n1 | -2 | i | 4 | 3 | -3 | 2 | x | x
O=C(c1ccncc1)N1CCCC(N2CCN(c3ccc(F)cc3)CC2)C1 (stereo not drawn) | -1 | i | 3 | 11* | -2 | 1 | 3 | 4
Fc1ccc(CNCc2ccco2)cc1 | -4 | i | 1 | 12* | 1 | -1 | -1 | 0
Cc1[nH]n(-c2ccccc2)c(=O)c1C(c1ccc(C(=O)O)cc1)c1c(C)[nH]n(-c2ccccc2)c1=O | 26 | i | 9 | 26* | 8 | 1 | -11 | -5
O=C(N[C@H](C(=O)N1CCC[C@H]1C(=O)NCc1ccccc1)c1ccccc1)c1ccccc1 | x | x | -10 | 1 | 1 | -4 | x | x
COC(=O)C12CCCN1C1C(=O)N(Cc3ccc(C(N)=O)cc3)CC1C2 (stereo not drawn) | x | x | 0 | 0 | 1 | 0 | x | x
O=C(Nc1nc2c(F)cccc2s1)C1CC1 | 3 | i | 2 | -3 | -2 | 29 | x | x
CCCC/C=C1/[C@H](c2ccccc2)N(C)C2=N[C@@H](c3ccccc3)CC(=O)N21 | x | x | -8 | -2 | -8 | -4 | x | x
COc1ccc2ccccc2c1C1CC(=O)N2CN(C)CSC2=C1C#N (stereo not drawn) | 26 | i | 7 | 11* | 4 | -4 | -8 | -9
C#CCN1C(=O)[C@]2(NCCc3c2[nH]c2ccc(OC)cc32)c2cc(F)ccc21 | x | x | 0 | -1 | 1 | -3 | x | x
COc1ccc(NC(=O)N(C)C[C@H]2Oc3c(NC(=O)NC(C)C)cccc3C(=O)N([C@H](C)CO)C[C@@H]2C)cc1 | x | x | 1 | 3 | 11* | 2 | -8 | -2
